A selection: hits, their analogues and other compounds. The true share with any hit is near 7.9%.
Her2 expr inh – inhibitors of Her2 protein expression, primary screen, SKBR-3 cells, AlphaScreen, 66K library. Receptor tyrosine-protein kinase erbB-2 (Homo sapiens), P04626. SKBR-3 HER2 protein level, 18-24 h; stronger effect = lower value. HER2 level % of control, % at 10 µM. hit rate 0.69% among 65,000;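 active = HER2 level under 5% of the carrier-only control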;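 note: 100% = DMSO carrier and 0% = 500 nM PU-H71 HSP90 inhibitor; lower value means stronger loss of Her2 protein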
Cav3 T inh – Cav3.2 calcium influx blockers – cell-based, Fluo-4 calcium fluorescence, FDSS, MLSMR library, primary screen. Cav3.2-expressing cells; stronger effect = lower value. B-score at 10 µM. Voltage-dependent T-type calcium channel subunit alpha-1H (Homo sapiens), O95180. hit rate 4% among 100,000;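 active = single-dose well whose peak fluorescence ratio is a statistical outlier from its plate by either plate-standardised score or position-corrected B-score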
PLAP activator – PLAP enzyme activators, biochemical, luminescence, HTS; hit rate 1.2% among 96,000; purified PLAP enzyme, luminescent substrate read-out; stronger effect = higher value; activation fold at 20 µM; Alkaline phosphatase, placental type (Homo sapiens), P05187; in the data active = activation fold above about 2
Target sequence (P05187 whole entry, looked up): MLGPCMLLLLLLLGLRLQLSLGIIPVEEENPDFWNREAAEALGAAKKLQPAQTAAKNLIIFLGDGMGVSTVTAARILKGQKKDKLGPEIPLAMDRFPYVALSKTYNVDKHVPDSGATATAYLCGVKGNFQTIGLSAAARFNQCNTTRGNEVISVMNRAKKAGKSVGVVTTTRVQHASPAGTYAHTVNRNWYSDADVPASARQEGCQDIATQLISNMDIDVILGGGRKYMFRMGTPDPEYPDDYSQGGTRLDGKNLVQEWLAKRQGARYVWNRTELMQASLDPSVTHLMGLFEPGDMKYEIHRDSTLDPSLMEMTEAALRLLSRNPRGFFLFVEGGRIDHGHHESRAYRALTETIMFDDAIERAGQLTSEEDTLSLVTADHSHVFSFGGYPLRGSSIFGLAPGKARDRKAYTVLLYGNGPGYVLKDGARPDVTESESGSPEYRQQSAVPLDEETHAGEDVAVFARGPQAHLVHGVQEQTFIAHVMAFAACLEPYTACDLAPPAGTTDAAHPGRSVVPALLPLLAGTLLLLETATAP
M1 antag – antagonists of rat M1 muscarinic receptor; Muscarinic acetylcholine receptor M1 (Rattus norvegicus), P08482; CHO-M1 cells, Fluo-4 calcium, ACh EC80 antagonist mode; stronger effect = lower value; B-score at 10 µM; hit rate 3.4% among 64,000;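 active = calcium fluorescence response, raw or row-and-column corrected B-score, differing from the plate sample mean either way at a set confidence level, mostly lower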
M1 ag – M1 muscarinic receptor agonists, primary screen, CHO-M1 cells, Fluo-4 calcium, agonist mode. Muscarinic acetylcholine receptor M1. Fluo-4 calcium fluorescence; stronger effect = higher value. B-score at 10 µM. hit rate 3% among 64,000;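 active = fluorescence rise, raw or as B-score row- and column-corrected plate score, outside the 99.7% band of its plate's samples, either direction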
* = called active by the depositor; . = no result given.

SMILES	Her2 expr inh	Cav3 T inh	PLAP activator	M1 antag	M1 ag
CC(C)(C)OC(=O)CNC(=O)c1nc[nH]c1C(=O)NCC(=O)OC(C)(C)C	.	0.98	.	.	.
Cc1ccc(CNC(=O)c2ccc3c(c2)S(=O)(=O)c2ccccc2C3=O)o1	.	0.21	.	.	.
CCN(CC)CCP(=O)(c1ccccc1)c1ccccc1	.	-4*	1.2	.	.
COCCn1c(SCC(=O)Nc2ccc(Cl)cn2)nc2ccccc21	.	-2.2	0.7	.	.
Cc1cccc(C)c1NC(=O)C(c1ccc([N+](=O)[O-])cc1)N1CCCCC1 (stereo not given)	.	-5.6*	1	.	.
COC1(OC)N=C(N)C2(C#N)C(c3cccc(Oc4ccccc4)c3)C12C#N (stereo not given)	66	-5*	1.3	-1.2	-0.65
CCOC(=O)N1CCN(CCC(=O)c2ccc(Cl)cc2)CC1	-6.8*	1.9	1.7	-0.81*	3.4*
CC(=O)CSc1nc2ccccc2s1	.	1.3	1	.	.
CSc1cccc(NC(=O)CN(Cc2ccc(Cl)cc2)S(C)(=O)=O)c1	.	-3.4*	1.2	.	.
Cc1c(C(=O)Nc2ccc(Cl)cc2)c2ccccn2c1C(=O)c1ccc([N+](=O)[O-])cc1	.	-7.1*	1	.	.
Cc1oc2c(CN3CCCC3)c(O)ccc2c(=O)c1-c1ccccc1	115	0.38	1	-0.0037	3.2*
COc1ccc(Cl)cc1NC(=O)CC(C)c1ccccc1 (stereo not given)	.	-7.6*	0.7	.	.
O=C(NCc1ccco1)C(c1ccc(F)cc1)N(CC1CCCO1)C(=O)Cn1nnc2ccccc21 (stereo not given)	98	-4.9*	1.4	0.5	0.44
COc1ccc(NC(=O)C2CCN(S(=O)(=O)c3c(C)noc3C)CC2)cc1Cl	.	0.1	0.8	.	.
C=CCNC(=O)c1onc(CSc2cccc(OC)c2)c1C(=O)NCC=C	.	0.071	.	.	.
CCOc1cc(CNCc2ccccn2)ccc1OCC(=O)NC1CCCCC1	.	1.4	2*	.	.
Cc1[nH]c2ccccc2c1SCCNC(=O)c1ccc(Br)o1	.	-4.1*	.	-0.56	0.53
Cc1cccc(C)c1NC1=NC(=S)N(c2ccccc2)C12CCOC(C)(C)C2 (stereo not given)	.	-0.84	0.9	.	.
Cn1c(Cc2ccccc2)nnc1SCC(=O)c1cccs1	.	-0.78	1.1	.	.
COc1ccc(CNC(=O)c2csc(Cc3ccc(OC)cc3)n2)cc1	.	-7.9*	1.1	.	.
CCCn1c(SCC(=O)NCCc2ccc(Cl)cc2Cl)n[nH]c1=O	105	0.085	1.2	-0.77	0.51
Cc1nn(Cc2n[nH]c(=S)n2Cc2ccccc2)c(C)c1Cl	.	-0.37	1.1	.	.
O=C(c1ccco1)N1CCN(c2ncnc3scc(-c4cccs4)c23)CC1	48	-3.1	1	-0.41	1.9*
COc1ccc(C(=O)N(Cc2ccco2)C(C(=O)NC2CCCC2)c2ccc(O)cc2)cc1OC (stereo not given)	84	-2.4	1.7	-1.3	2.6*
O=c1[nH]c(CSc2nnc(COc3ccccc3)n2-c2ccccc2)nc2ccccc12	66	-3.9*	1.6	0.062	0.51
SMILES	Her2 expr inh	Cav3 T inh	PLAP activator	M1 antag	M1 ag
CN(CC(=O)Nc1ccc(Cl)cc1)CC(=O)Nc1cc(Cl)ccc1C#N	94	-3.6	2.5*	1.4	1.8
CCCCC(=O)Nc1cccc(-c2nnc(-c3ccccc3)o2)c1	126	-0.8	1.1	-1.1	2.7*
CC12CC(NC(=O)N1c1ccc(C(=O)N3CCN(c4ccc(F)cc4)CC3)cc1)c1ccccc1O2 (stereo not given)	82	-5.3*	1.4	-1.1	2.2
O=C(C(Sc1ccccc1)c1ccccc1)N1CCN(c2ccccc2F)CC1 (stereo not given)	.	-4*	0.9	.	.
O=C(Cn1c(-c2cncs2)nc2ccccc21)NCCc1ccccc1	117	0.42	0.8	-0.13	-0.42
CC(C)(C)NC(=O)C(c1ccccn1)N(C(=O)C1CSC(=O)C1)c1ccc(F)cc1 (stereo not given)	.	0.92	1.5	.	.
COc1ccc(Cc2nnc(SCc3c(C)noc3C)n2C2CCCCC2)cc1OC	97	-0.048	1.6	0.2	0.63
COc1nnc(-c2ccc(N3CCCCC3)c(N)c2)c2ccccc12	77	-6.9*	.	-0.11	-0.16
Cc1ccc(P(=Nc2ccccc2)(N2CCOCC2)N2CCOCC2)o1	91	0.27	1.2	-1.7	0.5
O=C(NCCCO)NC12CC3CC(CC(C3)C1)C2	.	-2.8	1.1	.	.
COc1ccc(N(CC(=O)N2CCc3ccccc3C2)S(C)(=O)=O)cc1OC	.	1.2	1	.	.
O=C(CN(c1ccccc1)S(=O)(=O)c1ccccc1[N+](=O)[O-])NN=C1CCCCCCC1	.	-3.6	1.1	.	.
O=C1CC(SCc2nc3ccccc3[nH]2)C(=O)N1c1ccc(F)c(Cl)c1 (stereo not given)	.	-1.8	1.6	.	.
Cc1nn2c(-c3ccccc3)nnc2c2ccccc12	109	2.2	1.1	2.1*	0.34
CC(C)(C)NC(=O)NC(=O)CSc1nnc(COc2ccccc2Cl)o1	.	-6*	1.2	.	.
O=C(NCCCN1CCCC1)c1ccc(CS(=O)(=O)c2ccc(Br)cc2)o1	96	.	1.4	-1.2	0.84
Cc1cc(O)cc(O)c1-c1onc(C(F)(F)F)c1-c1cscn1	33	-5.2*	1	-0.27	0.22
Nc1ccc(-n2nncc2-c2ccc(Cl)cc2)cc1	.	0.68	0.8	.	.
CCCn1c(N2CCN(CC(=O)c3c[nH]c4ccccc34)CC2)nc2c1c(=O)[nH]c(=O)n2C	88	0.81	1.8	-1.2	0.38
O=[N+]([O-])c1ccc(Oc2cccc(F)c2)c2ccncc12	.	-0.12	0.9	.	.
Cc1noc(C)c1COC(=O)CCC(=O)c1ccc(F)cc1	110	-0.38	0.8	0.1	1.3
O=C(O)CNS(=O)(=O)c1ccc(F)cc1	79	-0.1	1.1	0.11	0.16
CCOC(=O)C1C(=O)Nc2nc3ccccc3n2C1C(C)C (stereo not given)	83	-0.54	1.3	-0.28	-0.68
NCCS(=O)(=O)O	.	0.19	.	.	.
CCCCNc1ccccc1C(=O)OCC(=O)Nc1ccc(S(N)(=O)=O)cc1	.	0.075	2.1*	.	.
COc1c(C(O)CC(C)C)ccc2c1C(=O)OCc1cc(C)cc(O)c1O2 (stereo not given)	.	-2.9	.	.	.

Screening data deposited in PubChem by several laboratories.
